System: Aedes aegypti larvae
Experiment: larval motility relative to same well at 0 h (fraction); higher = more motile (less active compound), active = 0.4 or less
Conditions: 10 µM
Summary of the method: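 Larvae (Aedes aegypti, hatched in pond salt solution with yeast at 25 °C and taken 18–24 h later) were plated at about 10 per 100 µL well. Compounds at 10 µM in 1% v/v DMSO were imaged with INVAPP at 0, 2 and 24 h, alongside solvent and larvicide controls on each plate. Reported relative motility is each well's score over its own starting score, as a median of three independent larval batches.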

| Structure (SMILES) | larval motility (2 h) | larval motility (24 h) |
| --- | --- | --- |
| CCc1cc(Nc2cc(=O)n(CCN3CCN(C(=O)c4ccccc4)CC3)c(=O)[nH]2)ccc1C | 1.11 (inactive) | 1.07 (inactive) |
| Cc1ccc(C)c(OCCCCCCN2C[C@H](O)[C@@H](O)[C@H](O)[C@H]2CO)c1 | 0.635 (inactive) | 0.552 (inactive) |
| NC1C2CC3CC(C2)CC1C3 (stereo unspecified) | 0.973 (inactive) | 1.31 (inactive) |
| COc1ccc(-n2cnc3cc(NCc4ccco4)ccc32)cc1 | 0.835 (inactive) | 1.63 (inactive) |
| CC1(C)Cc2c(C#N)c(SCCc3ccccc3)nc(N3CCOCC3)c2CO1 | 0.485 (inactive) | 1.28 (inactive) |
| O=C(CSc1nnc(Br)n1-c1ccc(C2CC2)c2ccccc12)Nc1ccc(C(=O)O)cc1Cl | 0.815 (inactive) | 0.894 (inactive) |
| COc1cc(C)c2c(Oc3cccc(C(F)(F)F)c3)c(OC)cc(NC(C)CCCN)c2n1 (stereo unspecified) | 0.654 (inactive) | 0.385 (active) |
| Cc1cc(O)c2c(c1)C(=O)c1c(I)c(O)c(I)c(O)c1C2=O | 0.851 (inactive) | 1.08 (inactive) |
| Oc1ccc2[nH]c(-c3ccccc3)nc2c1 | 0.633 (inactive) | 0.514 (inactive) |
| Cc1ccc(N2CCC(CCOc3ccc(S(C)(=O)=O)cc3)CC2)nn1 | 0.943 (inactive) | 0.683 (inactive) |
| O=C(Nc1ncc(Cc2cccc3ccccc23)s1)C1CCCCC1 | 1.07 (inactive) | 1.56 (inactive) |
| Cc1cc(CCOc2c(C)cc(-c3nnn(C)n3)cc2C)on1 | 0.857 (inactive) | 0.768 (inactive) |
| O=C(NO)C1(CS(=O)(=O)c2ccc(Oc3ccc(Cl)cc3)cc2)CCOCC1 | 0.471 (inactive) | 1.04 (inactive) |
| CC[C@H](CO)Nc1nc(NCc2ccccc2)c2ncn(C(C)C)c2n1 | 0.799 (inactive) | 0.755 (inactive) |
| Cc1c(OCC(F)(F)F)ccnc1CS(=O)c1nc2ccccc2[nH]1 (stereo unspecified) | 1.17 (inactive) | 1.38 (inactive) |
| C=C(C)n1c(=O)n(Cc2ccccc2C)c2ccccc21 | 1.39 (inactive) | 0.851 (inactive) |
| CCCCc1ccc(-c2nc(C)c(C(=O)OC)s2)cc1 | 1.33 (inactive) | 0.97 (inactive) |

| Structure (SMILES) | larval motility (2 h) | larval motility (24 h) |
| --- | --- | --- |
| CC(C)Nc1ncnc2c1cnn2-c1ccc(Cl)cc1 | 0.689 (inactive) | 0.773 (inactive) |
| Cc1cc(C)n(O)c(=O)c1 | 0.846 (inactive) | 0.863 (inactive) |
| Cn1cc(NC(=O)c2cc(NC(=O)c3ccc(/C=C/c4cnc5ccccc5c4)cc3)cn2C)cc1C(=O)NCCN1CCOCC1 | 1.3 (inactive) | 0.773 (inactive) |
| CC(C)(C)c1ccc(Oc2ccc(N)cc2)cc1 | 0.91 (inactive) | 1.33 (inactive) |
| O=C(Nc1ccccc1)N(Cc1cc(Br)ccc1O)c1ccc(F)cc1 | 0.646 (inactive) | 1.02 (inactive) |
| CCc1c(OCC2CCC2)c2cc(F)ccc2[nH]c1=O | 1.07 (inactive) | 1.08 (inactive) |
| N#Cc1c(F)c(Cl)c(NCc2ccccc2)c(C#N)c1F | 0.585 (inactive) | 0.978 (inactive) |
| Cc1ccc(S(=O)(=O)Nc2cccc3cccnc23)cc1 | 1.02 (inactive) | 0.566 (inactive) |
| COc1cc(NS(=O)(=O)c2ccc(C)cc2)c2ncccc2c1 | 0.89 (inactive) | 0.666 (inactive) |
| O=[N+]([O-])c1cn(Cc2nc(O)nc(O)c2Br)cn1 | 0.834 (inactive) | 0.417 (inactive) |
| O=C(O)c1ccccc1Sc1ncnc2sc3c(c12)CCC3 | 0.968 (inactive) | 0.722 (inactive) |
| CCN(CC)CCn1c(=N)n(CC(O)COc2ccc(Cl)cc2Cl)c2ccccc21 (stereo unspecified) | 0.783 (inactive) | 0.86 (inactive) |
| CCCCC(CC)CNC(=N)NC(=N)NCCCCCCNC(=N)NC(=N)NCC(CC)CCCC (stereo unspecified) | 0.646 (inactive) | 1.07 (inactive) |
| CSC[C@H]1CN(Cc2c[nH]c3c(N)ncnc23)C[C@@H]1O | 1.02 (inactive) | 0.589 (inactive) |
| O=C(CP(=O)(O)O)NCCc1cccc(Oc2ccccc2)c1 | 2.12 (inactive) | 1.06 (inactive) |
| CC(C)(C)NC(=O)N[C@H](C(=O)N1C[C@H]2[C@@H]([C@H]1C(=O)NC(CC1CCC1)C(=O)C(N)=O)C2(C)C)C(C)(C)C (stereo partly specified) | 0.758 (inactive) | 0.813 (inactive) |
